# Measurements from PubChem BioAssay (NCATS).
# Inconclusive results are not listed. A call without a number means that no potency is given here. The source made the active and inactive calls. Unless noted, calls come from the whole dose curve; as a rule, active = well fitted curve in the direction sought with a large enough effect; inconclusive = small, poorly fitted or top-dose-only effect, or another doubt; inactive = no such curve, though single readings can be large; an effect the other way counts as inactive or inconclusive.
# Legend:
# [1] = Cell Viability - LYMP2-024 (AID 988);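 note: cells exposed to compound for 24 hr at 37 °C; nearly all actives have a fitted effect of over 60% in size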; note: potency is the fitted concentration of half-maximal effect
# How it was run: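 Acute toxicity is measured as concentration-dependent loss of intracellular ATP in a human lymphoblastoid line treated 24 hours at 37 C. Luciferase luminescence quantifies ATP; AC50 values come from standard Hill-equation modelling.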
# [2] = Cell Viability - LYMP2-026 (AID 989); note: nearly all actives have a fitted effect of over 50% in size; note: potency is the fitted concentration of half-maximal effect
# How it was run: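 Concentration-dependent loss of intracellular ATP in human lymphoblastoid cells after 24 hr at 37 C, quantified by luciferase luminescence. AC50 derived from standard Hill equation.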
# [3] = Cell Viability - LYMP1-002 - Assay at 24 hr (AID 993); note: potency is the fitted concentration of half-maximal effect
# How it was run: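 qHTS, LYMP1-002 lymphoblastoid, 24 h cpd, 37 C, CellTiter-Glo ATP luminescence; AC50 via Hill eq.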
# [4] = Cell Viability - LYMP1-002 - Assay at 40 hr (AID 994); note: nearly all actives have a fitted effect of over 60% in size; note: potency is the fitted concentration of half-maximal effect
# How it was run: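 Viability in the human lymphoblastoid line was measured as intracellular ATP via CellTiter-Glo after 40 hr compound exposure. Tetraoctylammonium bromide served as positive control.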
# [5] = Counterscreen for APE1 Inhibitors: Fluorescent Dye Displacement Validation Assay (AID 1707)
# How it was run: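 Assay buffer: Tris-HCl pH7.5 with 50mM NaCl, 2 mM MgCl2, 0.01% Tween-20. Dye 250 nM, duplex 50 nM final. Readout: decrease in ThO endpoint fluorescence, 480 nm excitation, 540 nm emission.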
# [6] = target: Endonuclease 4 (Escherichia coli (strain K12)) (UniProt P0A6C1); assay: Counterscreen for APE1 Inhibitors: qHTS Validation Assay for Inhibitors of Endonuclease IV (AID 1708)
# How it was run: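 2 nM enzyme was preincubated with compounds for 15 min at room temperature in 50 mM Tris-HCl pH 7.5, 50 mM NaCl, 2 mM MgCl2, 1 mM DTT, 0.01% Tween-20. 50 nM THF-abasic TAMRA/BHQ-2 duplex substrate started the reaction.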
# [7] = qHTS for differential inhibitors of proliferation of Plasmodium falciparum line GB4 (AID 1816); details: Potency: Plasmodium falciparum GB4 proliferation inhibition;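 note: parasite growth measured after 72 h incubation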; note: potency is the fitted concentration of half-maximal effect
# [8] = qHTS for differential inhibitors of proliferation of Plasmodium falciparum line 3D7 (AID 1876);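 note: parasite growth measured after three days of culture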
# [9] = qHTS for differential inhibitors of proliferation of Plasmodium falciparum line D10 (AID 1877);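 note: parasites grown with compound for 72 h before DNA staining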
# [10] = qHTS for differential inhibitors of proliferation of Plasmodium falciparum line W2 (AID 1883); details: Potency: Plasmodium falciparum W2 proliferation inhibition;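 note: parasites grown with compound for 72 h before lysis and staining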; note: potency is the fitted concentration of half-maximal effect
# [11] = qHTS for differential inhibitors of proliferation of Plasmodium falciparum line HB3 (AID 1886); details: Potency: Plasmodium falciparum HB3 proliferation inhibition;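 note: parasites grown with compound for 72 h before SYBR Green readout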
# [12] = qHTS Assay for Modulators of Human Peripheral Myelin Protein 22 (PMP22) Expression/Activity (AID 1967; active = well fitted curve in the direction sought with a large enough effect in the signal ratio; the % refers to the signal ratio)
# How it was run: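 Mouse MSC80 Schwann line, Pmp22 promoter–CBG68 reporter, EF-alpha–CBR internal control. 24h compound exposure, 37 °C/5% CO2, DMEM + 10% FBS. Readout: corrected green/red luminescence ratio, normalized to untreated cells; concentration-response curves fitted and classified.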
# [13] = target: Alpha-galactosidase A (Homo sapiens) (UniProt P06280); assay: Counterscreen for Glucocerebrosidase Inhibitors: qHTS Assay for Human alpha-Galactosidase at pH 4.5 (AID 992)
# How it was run: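 Concentration-response curves (0.7 nM to 77 uM final) were modeled with the Hill equation to give AC50. Reactions: 2 nM enzyme, 80 uM fluorogenic alpha-galactoside, pH 4.5 citric acid buffer, 20 min, room temperature.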
# [14] = target: alpha-glucosidase (Oryza sativa, rice) (UniProt Q653V4); assay: Counterscreen for Glucocerebrosidase Inhibitors: qHTS Assay for Rice alpha-Glucosidase at pH 5.0 (AID 997)
# How it was run: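 Rice alpha-glucosidase (4 nM final) with 400 uM 4-methylumbelliferyl-alpha-D-glucopyranoside in citrate buffer pH 5.0, 20 min at room temperature, stopped at pH 10; fluorescence 365/440 nm, compounds 0.7 nM–77 uM, AC50 from Hill fits.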
# [15] = target: Alpha-galactosidase (Coffea arabica) (UniProt Q42656); assay: Counterscreen for Glucocerebrosidase Inhibitors: qHTS Assay for Coffee Bean alpha-Galactosidase at pH 5.9 (AID 998)
# How it was run: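 Green coffee bean enzyme (2 nM final) was incubated with compounds (0.7 nM–77 uM) and 4-methylumbelliferyl alpha-D-galactopyranoside (80 uM) in citrate buffer pH 5.9, 20 min at room temperature. High-pH stop; fluorescence 365/440 nm; AC50 from Hill fits.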
# [16] = qHTS for differential inhibitors of proliferation of Plasmodium falciparum line 7G8 (AID 1815);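 note: parasite growth measured after three days of incubation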
# [17] = qHTS for differential inhibitors of proliferation of Plasmodium falciparum line Dd2 (AID 1882); details: Potency: Plasmodium falciparum Dd2 proliferation inhibition;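 note: series mostly up to about 29 µM; compound exposure of 72 h on infected erythrocytes; nearly all actives have a fitted effect of over 65% in size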
# How it was run: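 SYBR Green I DNA fluorescence read-out, ex 485/em 535 nm. Signals were normalized to 0.29 uM artemisinin and DMSO wells, then corrected using vehicle-only plates flanking each stack. Parasite growth ran 72 h in erythrocytes before lysis.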
# Chain of Alpha-galactosidase A (Homo sapiens) (P06280 whole entry, looked up): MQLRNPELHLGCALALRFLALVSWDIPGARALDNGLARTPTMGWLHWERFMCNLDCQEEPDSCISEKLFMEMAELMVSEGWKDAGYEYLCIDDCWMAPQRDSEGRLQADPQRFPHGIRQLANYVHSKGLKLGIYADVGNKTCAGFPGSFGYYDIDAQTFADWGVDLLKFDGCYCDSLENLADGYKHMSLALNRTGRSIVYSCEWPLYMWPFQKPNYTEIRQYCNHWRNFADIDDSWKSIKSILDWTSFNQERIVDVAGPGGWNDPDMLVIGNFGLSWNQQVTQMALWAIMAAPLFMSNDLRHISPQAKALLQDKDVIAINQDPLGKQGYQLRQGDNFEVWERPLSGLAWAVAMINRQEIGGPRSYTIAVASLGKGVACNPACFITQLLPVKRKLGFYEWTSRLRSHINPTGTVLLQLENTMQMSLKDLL
# Chain of Alpha-galactosidase (Coffea arabica) (Q42656 whole entry, looked up): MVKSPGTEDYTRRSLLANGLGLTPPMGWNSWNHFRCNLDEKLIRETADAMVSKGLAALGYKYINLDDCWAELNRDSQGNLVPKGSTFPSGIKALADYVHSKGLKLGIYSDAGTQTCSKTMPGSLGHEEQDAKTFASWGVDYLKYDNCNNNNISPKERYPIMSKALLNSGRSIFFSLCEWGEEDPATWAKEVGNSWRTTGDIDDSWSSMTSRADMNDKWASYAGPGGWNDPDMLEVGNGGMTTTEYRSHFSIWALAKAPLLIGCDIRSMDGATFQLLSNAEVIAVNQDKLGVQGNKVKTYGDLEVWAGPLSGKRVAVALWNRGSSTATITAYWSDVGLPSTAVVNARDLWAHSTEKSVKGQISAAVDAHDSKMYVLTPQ
compound,measurement,setting,value
[Cl-].[Cl-].[Hg+2],Potency,[1],0.398 µM (active)
same,Potency,[2],20 µM (active)
same,Potency,[3],1.26 µM (active)
same,Potency,[4],3.16 µM (active)
C[C@H]1CCC[C@H](O)CCCCCc2cc(O)cc(O)c2C(=O)O1,Potency,[1],inactive
same,Potency,[2],inactive
same,Potency,[3],inactive
same,Potency,[4],inactive
CC(N)c1cccc(Cl)c1Cl (stereo unspecified),Potency,[5],inactive
same,Potency,[6],inactive
same,Potency,[7],11.2 µM (active)
same,Potency,[8],inactive
same,Potency,[9],inactive
same,Potency,[10],8.91 µM (active)
same,Potency,[11],inactive
same,outcome,[12],inactive
CC(C)CCON=O,Potency,[1],inactive
same,Potency,[2],inactive
same,Potency,[3],inactive
same,Potency,[4],inactive
C[N+](C)(C)CCOC(=O)CBr,outcome,[13],inactive
same,outcome,[14],inactive
same,outcome,[15],inactive
same,Potency,[5],inactive
same,Potency,[6],inactive
same,Potency,[16],inactive
same,Potency,[7],inactive
same,Potency,[8],inactive
same,Potency,[9],inactive
same,Potency,[17],inactive
same,Potency,[10],inactive
same,Potency,[11],inactive
same,outcome,[12],inactive
CC(C)Nc1ccc(Nc2ccccc2)cc1,Potency,[1],12.6 µM (active)
same,Potency,[2],39.8 µM (active)
same,Potency,[3],31.6 µM (active)
same,Potency,[4],50.1 µM (active)
CC(C)(C)c1cc(O)ccc1O,Potency,[1],31.6 µM (active)
same,Potency,[2],inactive
same,Potency,[3],inactive
same,Potency,[4],inactive
C=CCN=C=S,Potency,[1],inactive
same,Potency,[2],inactive
same,Potency,[3],inactive
same,Potency,[4],inactive
CCCCCCCCOC(=O)c1ccccc1C(=O)OCCCCCCCC,Potency,[1],inactive
same,Potency,[2],inactive
same,Potency,[3],inactive
same,Potency,[4],inactive
CCCCCl,Potency,[1],inactive
same,Potency,[2],inactive
same,Potency,[3],inactive
same,Potency,[4],inactive
C/C(O)=C(\C#N)C(=O)Nc1cc(Br)ccc1Br,Potency,[16],inactive
same,Potency,[7],inactive
same,Potency,[8],inactive
same,Potency,[9],inactive
same,Potency,[17],inactive
same,Potency,[10],inactive
same,Potency,[11],inactive
same,outcome,[12],inactive
CCCN1CCc2cc(O)cc3c2[C@H]1Cc1ccc(O)c(O)c1-3,outcome,[13],inactive
same,outcome,[15],inactive
ClC(Cl)(Cl)Cl,Potency,[1],inactive
same,Potency,[2],inactive
same,Potency,[3],inactive
same,Potency,[4],inactive
Oc1cc(Cl)c(Cl)cc1Cl,Potency,[2],inactive
same,Potency,[3],inactive
same,Potency,[4],inactive
O=C1CCO1,Potency,[1],inactive
same,Potency,[2],inactive
same,Potency,[3],inactive
same,Potency,[4],inactive
COC1=CC(=O)O[C@@H](/C=C/c2ccccc2)C1,Potency,[1],inactive
same,Potency,[2],inactive
same,Potency,[3],inactive
same,Potency,[4],inactive
Clc1ccccc1Cl,Potency,[1],inactive
same,Potency,[2],inactive
same,Potency,[3],inactive
same,Potency,[4],inactive
O=C/C=C/c1ccccc1,Potency,[1],inactive
same,Potency,[2],inactive
same,Potency,[3],inactive
same,Potency,[4],inactive
